The list is not random: actives were taken first. Their share in the collection is about 1.9%.
TNF necrop inh = inhibitors of TNF-alpha induced necroptosis in Jurkat FADD-/- cells | Jurkat FADD-/- TNF necroptosis rescue, ATP luminescence, 24 h; 0 = TNF only, 100 = no-TNF cells | activation (protection from cell death), % at 10 µM | 0.068% of 220,000 active;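 active means activation, meaning protection from cell death, of at least 50% relative to plate controls; inactive means activation below 50%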;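 further: necroptosis triggered by 40 ng/mL TNF-alpha added together with compound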
Hsp70 act = Hsp70 transcriptional activation, primary screen. activation, % at 10 µM. 0.04% of 200,000 active. HeLa Hsp70 promoter luciferase reporter, luminescence; scaled: vehicle 0, proteasome-inhibitor control 100%. AID 1203;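 active means activation above the mean across all tested compounds plus 3 SD, cutoff set per campaign, cut at about 5.5% in these data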;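 further: 100% = MG132 at 30 µM as the positive control and 0% = DMSO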
L929 necroptosis = L929 zVAD cell death inhibition. L929 zVAD necroptosis rescue, ATP luminescence, 24 h; with zVAD 60 µM. viability rescue, % at 10 µM. 0.38% of 220,000 active. AID 1377;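 active means activation, scaled between plate controls, above about 75%, limit read from the data; inactive means activation under that limit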;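 further: 0% = zVAD with DMSO and 100% = DMSO alone without zVAD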
HSF-1 act = increases HSF-1 driven luciferase reporter signal; NIH3T3-HGL HSF-1 luciferase reporter, MG132, 8 h; 100% = twice DMSO control signal; activation, % at 9 µM; 1.7% of 300,000 active;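 active means mean replicate activation of at least 50% with a set share of replicates each reaching 50%; inconclusive means only one of those two conditions met; inactive means mean below 50% and too few replicates reaching it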;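 further: 0% = median of the neutral control wells and 100% = twice that signal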
zVAD necrop conf = confirmed blocker of zVAD induced death in L929 cells. shares compounds with L929 necroptosis. activation (protection from necroptosis), % at 10 µM. L929 zVAD-induced necroptosis rescue, ATP luminescence, 24 h. 16% of 760 active;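 active means mean protection from necroptosis of at least 50% over duplicate tests; inactive means mean protection below 50%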;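 further: 0% = cells with zVAD alone and 100% = vehicle cells without zVAD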
Numbers without * were called inactive; ? = inconclusive; · = no result given.

SMILES | TNF necrop inh | Hsp70 act | L929 necroptosis | HSF-1 act | zVAD necrop conf
CCOC(=O)C1=C(C)S/C(=C\N(C)C)C1=O | -2 | 0 | 0 | -1 | ·
C/C(=N\NC(=O)CN1CCOCC1)C(C)(C)C | -2 | 0 | 0 | 2 | ·
O=C1OC(Nc2nc(-c3ccc(F)cc3)cs2)c2ccccc21 (centres undefined) | · | · | · | 4 | ·
O=C(COc1ccccc1)n1nc(-c2ccc(Cl)cc2)nc1NCc1ccco1 | -1 | 0 | 83* | 31 | 0
Fc1ccc(NC(=S)N2N=CCC2c2ccccc2)cc1 (centres undefined) | 94* | 0 | 82* | 20 | 10
COc1ccc([N+](=O)[O-])cc1NC(=O)Cc1ccccc1Cl | 1 | 0 | 1 | 0 | ·
Cc1oc(S(=O)(=O)N2CCOCC2)cc1C(=O)Nc1ccc(Cl)cc1 | 1 | · | -1 | 1 | ·
COc1ccccc1N1CCN(C(=O)c2ccc3c(c2)CCN3S(C)(=O)=O)CC1 | · | · | · | 42 | ·
CC(Sc1ncnc2c1cnn2-c1ccccc1)C(=O)NCC1CCCO1 (centres undefined) | · | · | · | -6 | ·
CCc1c(C)[nH]c(C(=O)OCc2ccccc2)c1C | 1 | 0 | 86* | ? | 8
Cc1ccnc(NC(=O)Nc2ccc(Br)cc2Cl)c1 | 0 | 1 | 83* | -33 | 1
COc1ccccc1N1C(=O)N(CC(=O)C(C)(C)C)c2ccccc2S1(=O)=O | · | · | · | 16 | ·
O=C(CSc1nnc(COc2ccccc2Cl)o1)NC(=O)NC1CCCC1 | -5 | 0 | 87* | 2 | 35
COCCn1c(COc2ccc(C)cc2)nc2ccccc21 | 3 | 0 | 0 | 46 | ·
COc1ccc(S(=O)(=O)c2cnc3ccccc3n2)cc1 | 21 | 0 | 76* | 6 | 1
Cc1ccc(NC(=O)CSc2ccc(-c3cccnc3)nn2)cc1Cl | 1 | -1 | 82* | 20 | 1
O=C(COc1ccc(Br)cc1)NCCCNC(=O)c1ccncc1 | · | · | · | 2 | ·
Cc1cccc(NC(=O)CSc2nnc(-c3ccco3)c(-c3ccco3)n2)c1 | 0 | 0 | -1 | · | ·
Cc1cc(Cl)ccc1N(CC(=O)NCc1ccccc1)S(C)(=O)=O | · | · | · | 17 | ·
O=c1/c(=C/c2ccc(O)cc2)sc2n1CCCN=2 | -5 | 0 | 4 | · | ·
O=C(Oc1ccc(-c2cnc3ccccc3n2)cc1)c1ccc(Cl)c([N+](=O)[O-])c1 | 0 | 0 | 87* | 42 | 2
CCOC(=O)c1ccc2ncc(-c3ccccc3)nc2c1 | 0 | 0 | 76* | 62* | 1
O=C(COC(=O)c1ccc(O)cc1)Nc1ccc(Cl)cc1 | 2 | 0 | 78* | 12 | 21
COc1ccc(/C=N/Nc2ncc(Br)cn2)c(OC)c1 | 20 | 0 | 85* | ? | 1
CNS(=O)(=O)c1ccc2nc(NC(=O)/C=C/c3ccco3)sc2c1 | 0 | 0 | 76* | 1 | 2
SMILES | TNF necrop inh | Hsp70 act | L929 necroptosis | HSF-1 act | zVAD necrop conf
O=C(Nc1nnc(SCC(=O)N2CCCCC2)s1)c1c(F)cccc1F | · | · | · | 4 | ·
COC(=O)C1C(=O)C(C(=O)/C=C/c2ccccc2)C(=O)CC1(C)C (centres undefined) | 4 | 0 | 81* | 2 | 1
O=C(Nc1ccc(OC(F)F)c(Cl)c1)c1cccc(OC(F)F)c1 | 3 | 0 | 68 | 10 | ·
O=C(Oc1ccc(Nc2ncnc3ccccc23)cc1)c1cccnc1 | -1 | 0 | 80* | 2 | 1
Cc1ccccc1OCc1nc2ccccc2[nH]1 | 3 | 0 | 1 | 31 | ·
COc1ccc(NC(=O)NC23CC4(C)CC(C)(CC(C)(C4)C2)C3)cc1 | 4 | 0 | 76* | -2 | 39
Cc1[nH]c2c(C)cccc2c(=O)c1CN1CCCCCC1 | · | · | · | -4 | ·
Cc1ccc2c(c1)C1CN(C)CCC1N2C(=O)Nc1ccc(Cl)cc1 (centres undefined) | 11 | -1 | 82* | 13 | 8
O=C(/C=C/c1ccc(Cl)cc1)Nc1nccs1 | 30 | 0 | 77* | 63* | 19
CCc1cccc(CC)c1NC(=O)C1CCN(C(=O)c2ccco2)CC1 | · | · | · | -9 | ·
COc1ccc(S(=O)(=O)NCCC(=O)NC2CCCCCCC2)cc1 | 0 | 0 | 81* | 16 | 21
COc1ccccc1NC(=O)Nc1ccc(Cc2ccncc2)cc1 | 4 | 0 | 78* | 15 | 38
CCNc1nc(NCC)nc(Oc2ccc(N)cc2)n1 | 0 | -1 | 78* | 1 | 30
Cc1cccc(NS(=O)(=O)c2cc3c4c(c2)CCN4C(=O)CC3)c1C | · | · | · | -3 | ·
Nc1ccccc1C(=O)N1CCCC1 | 0 | 2 | 0 | 1 | ·
COc1ccc(NC(=O)c2ccc(S(=O)(=O)C(F)F)cc2)c(OC)c1 | 0 | 0 | 77* | 9 | 1
Cn1c(C(=O)NCc2ccccn2)cc2c(=O)n(C)c3ccccc3c21 | 1 | 0 | 89* | -32 | 3
O=C(Nc1ccc(Cl)c(Cl)c1)Nc1ccc(Br)cc1F | 3 | 0 | 1 | 4 | ·
Brc1c(CSc2nc3ccccc3o2)nc2ncccn12 | 0 | 0 | 1 | 38 | ·
CS(=O)(=O)Nc1ccc(C(=O)Nc2ccc(S(=O)(=O)N3CCCC3)cc2)cc1 | 0 | 0 | 1 | 6 | ·
CC1CN(S(=O)(=O)c2ccc(C(=O)Nc3nccs3)cc2)CC(C)O1 (centres undefined) | 23 | · | 84* | -5 | 5
Cc1ccc(Nc2nc(OC(C(F)(F)F)C(F)(F)F)nc(N3CCOCC3)n2)cc1 | 3 | 0 | 88* | 0 | 2
S=c1[nH]nc(-c2ccncc2)n1/N=C/C(Cl)=C\c1ccccc1 | 2 | 0 | 85* | 78* | 5
CCOC(=O)CN(C)Cc1cn[nH]c1-c1ccc2cc(OC)ccc2c1 | · | · | · | 18 | ·
O=C(N/N=C/C=C/c1ccco1)c1cnccn1 | -4 | · | 0 | 9 | ·
SMILES | TNF necrop inh | Hsp70 act | L929 necroptosis | HSF-1 act | zVAD necrop conf
COc1cc(NC(=O)Cn2nnc(-c3ccncc3)n2)cc(OC)c1 | -4 | 0 | 77* | -4 | 30
CCN(CC)c1ccc(N/C(N)=N/c2nc(C(F)(F)F)cc(=O)[nH]2)cc1 | -2 | 0 | 91* | 2 | 0
C(=N\Nc1nc2ccccc2[nH]1)/c1ccccc1 | 13 | 0 | 84* | 199* | 7
CC(=O)Nc1ccc(Nc2ncc([N+](=O)[O-])c(Nc3ccc(NC(C)=O)cc3)n2)cc1 | -11 | 0 | 90* | -1 | 26
Cc1sc2ncnc(NCC(c3ccco3)N3CCCC3)c2c1C (centres undefined) | 1 | 0 | 1 | 7 | ·
COCCOC1CCN(C(=O)c2cc(COc3ccc(-n4cncn4)cc3)on2)CC1 | · | · | · | -12 | ·
Cn1c(C(=O)NCCN2CCCCCC2)cc2c(=O)n(C)c3ccccc3c21 | 3 | 0 | 84* | 1 | 10
c1ccc2nc(-c3ccc4c(c3)OCO4)ccc2c1 | -1 | 0 | 1 | 48 | ·
CC(C)(C)n1nc(-c2ccc(F)cc2)c2c(N)ncnc21 | 3 | 0 | 79* | -35 | 41
